Experimental data from PubChem BioAssay (Tox21).
Values joined by “and” are separate entries in the source; they are usually repeats but may differ in a detail not shown here. Equal values may be shown once. Inconclusive results are not listed. Active and inactive are the calls of the source. Unless noted, the call rests on the fitted dose curve; in most records, active means well fitted curve in the direction sought with a large enough effect in the repeat runs; inconclusive means weak or mixed curves; inactive means no such curve, though single readings can be large; an effect the other way counts as inactive or inconclusive.

What was measured:
[1] = qHTS assay for small molecule agonists of the p53 signaling pathway (AID 651631; calls by dose curve; further: nearly all actives have a fitted effect of over 15% in size; further: potency means the concentration at half of the fitted maximal effect)
Method in brief: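 HCT-116 cells carrying a stable p53 response element–beta-lactamase reporter were plated, rested 5 h at 37 °C, then exposed to compound in DMSO for 16 h at 37 °C; reporter activity was read as FRET substrate fluorescence after 2 h at room temperature.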

[2] = qHTS assay for small molecules that induce genotoxicity in human embryonic kidney cells expressing luciferase-tagged ATAD5 (AID 651632); further: nearly all actives have a fitted effect of over 15% in size
Method in brief: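 Luminescence read-out: after 16 hr compound exposure at 37C, ATAD5-luciferase HEK293T cells received Amplite, 30 min RT, then CCD imaging. A rise in signal marks genotoxic stress.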

[3] = qHTS assay for small molecule agonists of the p53 signaling pathway - cell viability (AID 651633; calls by dose curve; further: nearly all actives have a fitted effect of over 30% in size; further: potency means the concentration at half of the fitted maximal effect)
Method in brief: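 Viability counter-read: CellTiter-Glo luminescence (30 min, room temperature) in the same p53RE-bla plates. These plates had been exposed to compounds for 16 h at 37 C.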

[4] = qHTS assay for small molecules that induce genotoxicity in human embryonic kidney cells expressing luciferase-tagged ATAD5 - cell viability (AID 651634; calls by dose curve; further: nearly all actives have a fitted effect of over 25% in size; further: potency means the concentration at half of the fitted maximal effect)
Method in brief: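 HEK293T ATAD5-luc cells, 2,000/well; compound 15.5 hr, 37C/5% CO2; CellTiter-Fluor 30 min, 37C; fluorescence read.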

[5] = qHTS assay for small molecule disruptors of the mitochondrial membrane potential - cell viability (AID 720634; calls by dose curve; further: nearly all actives have a fitted effect of over 20% in size; further: potency means the concentration at half of the fitted maximal effect)
Method in brief: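 Luminescence from CellTiter-Glo (ATP content) gave viability in HepG2 cells, read in the same wells as the MMP dye assay after 1 hr compound exposure at 37 C.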

[6] = qHTS assay for small molecule disruptors of the mitochondrial membrane potential (AID 720635); further: potency means the concentration at half of the fitted maximal effect
Method in brief: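 Mitochondrial membrane potential tracked with Mito-MPS dye, red aggregates (ex 540/em 590 nm) against green monomers (ex 490/em 535 nm). Compound treatment 1 hr at 37C, dye 30 min in HepG2.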

[7] = qHTS assay to test for compound auto fluorescence at 535 nm (green) in HepG2 cells (AID 720675)
[8] = qHTS assay to test for compound auto fluorescence at 590 nm (red) in HEK293 cells (AID 720679); further: potency means the concentration at half of the fitted maximal effect
Method in brief: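 Plates of HEK293 cells (10% dialyzed FBS) are treated with 23 nL compound or DMSO vehicle after a 4-5 hr attachment period, incubated overnight at 37C, and read for red fluorescence at 540/590nm.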

[9] = qHTS assay to test for compound auto fluorescence at 535 nm (green) in HEK293 cells (AID 720680)
[10] = qHTS assay to test for compound auto fluorescence at 460 nm (blue) in HEK293 cell free culture (AID 720681); further: potency means the concentration at half of the fitted maximal effect
Method in brief: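 Blue fluorescence (Ex 405/Em 460 nm, triamterene-equivalent) was read immediately after pin transfer of compound or DMSO into medium (DMEM, 10% FBS) without cells.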

[11] = qHTS assay to test for compound auto fluorescence at 535 nm (green) in HEK293 cell free culture (AID 720682)
Method in brief: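 Read-out: 485/535 nm fluorescence intensity, calibrated against fluorescein. Medium only (DMEM + 10% FBS, no cells); test compound or DMSO vehicle added by pintool before plate reading.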

[12] = qHTS assay to test for compound auto fluorescence at 590 nm (red) in HEK293 cell free culture (AID 720683); further: potency means the concentration at half of the fitted maximal effect
Method in brief: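 Red-channel autofluorescence of compounds in culture medium (DMEM, 10% FBS), no cells, measured at 540/590 nm. Rose Bengal sodium is the reference fluorophore for equivalence.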

[13] = qHTS assay to test for compound auto fluorescence at 590 nm (red) in HepG2 cell free culture (AID 720684); further: potency means the concentration at half of the fitted maximal effect
Method in brief: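 Cell-free; medium MEM + 10% FBS; compound or DMSO added by pintool; read Ex 540/Em 590 nm; Rose Bengal sodium as red reference fluorophore.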

[14] = qHTS assay to test for compound auto fluorescence at 460 nm (blue) in HepG2 cell free culture (AID 720685); further: potency means the concentration at half of the fitted maximal effect
Method in brief: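 Cell-free plates of MEM plus 10% FBS received 23 nL compound or DMSO vehicle; blue-channel (405/460 nm) intensity scored against triamterene as reference fluorophore.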

[15] = qHTS assay to test for compound auto fluorescence at 535 nm (green) in HepG2 cell free culture (AID 720686)
[16] = qHTS assay to test for compound auto fluorescence at 460 nm (blue) in HepG2 cells (AID 720687)
Method in brief: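 Blue-channel autofluorescence (Ex/Em 405/460 nm, triamterene-equivalent) was measured after 1 hr compound exposure at 37 C, 5% CO2. Cells were HepG2, plated overnight at 37 C in MEM plus 10% FBS.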

[17] = target: Glucocorticoid receptor (Homo sapiens) (UniProt P04150); assay: qHTS assay to identify small molecule agonists of the glucocorticoid receptor (GR) signaling pathway (AID 720691; active means well fitted activation curve with a large enough effect in the signal ratio in the repeat runs, not every such curve was filed as active; the % refers to the signal ratio)
Method in brief: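 HeLa GR-bla reporter line; cells pre-incubated 4 h, compound in DMSO 18 h at 37 C; LiveBLAzer B/G FRET substrate 2 h RT; fluorescence intensity read-out.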

[18] = target: Glucocorticoid receptor (Homo sapiens) (UniProt P04150); assay: qHTS assay to identify small molecule antagonists of the glucocorticoid receptor (GR) signaling pathway (AID 720692; active means well fitted inhibition curve with a large enough effect in the signal ratio in the repeat runs, not every such curve was filed as active; the % refers to the signal ratio; further: potency means the concentration at half of the fitted maximal effect)
Method in brief: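 Read-out: beta-lactamase FRET substrate fluorescence, 2 h at room temperature, in HeLa cells stably carrying a GRE-driven bla reporter. Compounds were co-incubated with 5 nM dexamethasone agonist (final) for 18 h at 37 C.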

[19] = qHTS assay to test for compound auto fluorescence at 590 nm (red) in HepG2 cells (AID 720674); further: potency means the concentration at half of the fitted maximal effect
Method in brief: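 We screened compounds on adherent HepG2 cells, incubating them for an hour at 37 C in 5% CO2 before reading emission at 590 nm under 540 nm excitation; values reflect equivalence to Rose Bengal sodium fluorescence.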

[20] = qHTS assay to test for compound auto fluorescence at 460 nm (blue) in HEK293 cells (AID 720678); further: potency means the concentration at half of the fitted maximal effect
Method in brief: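 After cell attachment (4-5 hr, 37C), compounds were pinned onto HEK293 monolayers in 10% dialyzed FBS medium. The blue channel (405/460 nm) was read following overnight culture. Equivalency was calculated against triamterene.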

Measured: Potency
Tags describe the fitted curve by direction and shape or compound fluorescence and quenching.

Sequence of Glucocorticoid receptor (Homo sapiens) (P04150 whole entry, looked up): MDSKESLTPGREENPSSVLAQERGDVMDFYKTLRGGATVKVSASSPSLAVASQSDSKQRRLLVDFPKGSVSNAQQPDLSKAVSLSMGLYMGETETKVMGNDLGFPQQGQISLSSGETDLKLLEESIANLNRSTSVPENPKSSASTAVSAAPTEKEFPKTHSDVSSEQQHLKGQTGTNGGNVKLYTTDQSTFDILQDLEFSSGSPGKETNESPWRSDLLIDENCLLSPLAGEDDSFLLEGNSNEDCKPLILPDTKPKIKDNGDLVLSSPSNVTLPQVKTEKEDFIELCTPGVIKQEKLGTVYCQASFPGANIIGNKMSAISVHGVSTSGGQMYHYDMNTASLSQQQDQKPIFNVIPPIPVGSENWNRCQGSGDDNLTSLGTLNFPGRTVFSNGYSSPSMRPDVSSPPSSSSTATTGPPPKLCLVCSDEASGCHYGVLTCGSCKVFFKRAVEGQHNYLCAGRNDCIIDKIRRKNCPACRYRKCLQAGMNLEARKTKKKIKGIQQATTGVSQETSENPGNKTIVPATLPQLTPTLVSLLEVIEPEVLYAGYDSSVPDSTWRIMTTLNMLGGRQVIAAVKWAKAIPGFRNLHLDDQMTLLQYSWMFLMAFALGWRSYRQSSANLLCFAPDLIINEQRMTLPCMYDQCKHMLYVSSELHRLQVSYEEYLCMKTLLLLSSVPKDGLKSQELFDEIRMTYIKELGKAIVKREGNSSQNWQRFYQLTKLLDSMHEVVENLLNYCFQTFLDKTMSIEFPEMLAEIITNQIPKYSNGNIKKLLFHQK

CC(C)CCOC(=O)/C=C/c1ccccc1
not listed: [19] | [20]
inactive: all other assays above

CCN(CC)c1ccc2c(-c3ccc(S(=O)(=O)O)cc3S(=O)(=O)[O-])c3ccc(=[N+](CC)CC)cc-3oc2c1
active: [3] 9.99 µM | [4] 25.1 µM | [5] 70.7 µM | [19] 0.398 µM | [8] 0.501 µM [fluorescent] | [12] 0.794 µM [fluorescent] | [13] 0.355 µM [fluorescent]
not listed: [6]
inactive: all other assays above

O=S(=O)(O)c1ccc(Nc2nc(Nc3ccc(/C=C/c4ccc(Nc5nc(Nc6ccc(S(=O)(=O)O)cc6)nc(N(CCO)CCO)n5)cc4S(=O)(=O)O)c(S(=O)(=O)O)c3)nc(N(CCO)CCO)n2)cc1
active: [1] 41.3 µM | [20] 31.6 µM [fluorescent] | [10] 25.1 µM | [14] 35.5 µM [fluorescent]
not listed: [6] | [16] | [17] | [18] | [19]
inactive: all other assays above

CCCCCCCCCCCCCC[N+](C)(C)C
active: [1] 21.1 µM | [3] 26.6 µM | [6] 17.6 µM and 13.2 µM and 6.85 µM | [18] 15.5 µM
not listed: [16] | [17] | [19] | [20]
inactive: all other assays above

[Cl][Pt-2]([Cl])([Cl])[Cl]
not listed: [6] | [18]
inactive: all other assays above

COc1cc(S(=O)(=O)O)c(C)cc1N=Nc1c(O)ccc2cc(S(=O)(=O)O)ccc12
active: [4] 27.3 µM
not listed: [6]
inactive: all other assays above

CCCCCCC1CCCC(=O)O1 (stereo not given)
not listed: [6] | [19]
inactive: all other assays above

CN1CCCCC1CCN1c2ccccc2Sc2ccc(S(C)=O)cc21 (stereo not given)
not listed: [6] | [19]
inactive: all other assays above

O=[N+]([O-])c1cccc(C(F)(F)F)c1
not listed: [6] | [20]
inactive: all other assays above

Clc1nnc(Cl)c2ccccc12
not listed: [6] | [18]
inactive: all other assays above

OC1CCCc2ccccc21 (stereo not given)
not listed: [6] | [17] | [18]
inactive: all other assays above

Cc1ccc(N/N=c2\c(=O)cc/c(=N\Nc3ccc(S(=O)(=O)O)cc3)c2=O)c(C)c1
active: [4] 61.1 µM
not listed: [6] | [17] | [18]
inactive: all other assays above

CC(C)(C)C1CCC(=O)CC1
not listed: [6] | [12] | [16] | [18]
inactive: all other assays above

CN(C)Cc1cc(C(C)(C)C)c(O)c(C(C)(C)C)c1
not listed: [6] | [18]
inactive: all other assays above
